Screening results (PubChem)
The list is not random: actives were taken first. Their share in the collection is about 2.8%.
Shn3 3UTR inh: reduces Shn3 3'UTR luciferase signal in osteoblasts; Clone20 osteoblast Shn3 3'UTR firefly luciferase, 24 h; inhibition, % at 12.5 µM; 360,000 compounds, 0.52% hits; AID 588674;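 active means mean inhibition of at least 75% with every replicate also reaching 75%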;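 further: 0% = median of neutral control wells and 100% = pilot-screen positive control compound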
KKLEB tox: CF airway cell cytotoxicity counter-screen. KKLEB CF airway cells viability, ATPlite luminescence, overnight; hits give low values; cells stimulated with P. aeruginosa culture filtrate. activity change (cytotoxicity), % at 5 µM. 360,000 compounds, 0.36% hits. AID 602141;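 active means corrected activity change at or below -50% at 5 µM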
CF NFkB block: blocks PAF-induced NF-kB reporter in cystic fibrosis cells. 360,000 compounds, 0.86% hits. inhibition, % at 5 µM. KKLEB NF-kB-GFP reporter, GFP fluorescence overnight. AID 588850;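 active means at least 50% inhibition at 5 µM, scaled per plate between neutral and stimulator controls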;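 further: PAF is a Pseudomonas aeruginosa culture filtrate used as stimulus; plate controls were PAF-stimulated DMSO wells for no effect and unstimulated DMSO wells for full effect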
MITF TRPM1 inh: inhibitors of MITF-driven TRPM1 promoter in melanoma cells; SK-MEL-5 TRPM1 promoter luciferase, 24 h; AID 488899; 330,000 compounds, 0.83% hits; inhibition, % at 12.5 µM;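 active means mean inhibition across replicates of 60% or more, whatever share of single replicates reaches that level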
HIF-2a block: inhibitors of HIF-2a | inhibition, % at 18.8 µM | AID 624352 | 786-0 RCC cells HIF-2a reporter, luciferase luminescence, overnight | 360,000 compounds, 0.72% hits;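 active means inhibition of the luminescence signal of 40% or more relative to plate controls, in a single-dose primary screen at 18.75 µM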
Peg3 prom inh: Peg3 promoter activity inhibition; HeLa PEG-Prom luciferase reporter, luminescence, overnight; inhibition, % at 20 µM; 360,000 compounds, 1.7% hits; AID 588405;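 active means inhibition of at least 50% at 20 µM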
CF NFkB inh conf: confirmation of cystic fibrosis induced NF-kB inhibitors | KKLEB CF airway cells, PAF-induced NF-kB-GFP fluorescence, overnight | 1,300 compounds, 64% hits | shares compounds with CF NFkB block | inhibition, % at 5 µM | AID 602472; in the data active means inhibition above about 40%;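 further: stimulus PAF is a Pseudomonas aeruginosa filtrate and not platelet activating factor; plate controls were DMSO wells with stimulus for no effect and unstimulated DMSO wells for full effect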
Active calls of the source: *; · = not tested or not shown; ! = a repeat was not active.

SMILES	Shn3 3UTR inh	KKLEB tox	CF NFkB block	MITF TRPM1 inh	HIF-2a block	Peg3 prom inh	CF NFkB inh conf
Cc1cccn2c(=O)c3cc(S(=O)(=O)c4ccc(F)cc4)c(=N)n(Cc4ccco4)c3nc12	-7	10	76*	-13	9	31	5
Cc1ccc(-n2ncc(Cl)c2C(=O)NC2CC2)cc1	-71	-2	-8	-15	-270	-248	·
CN(C)CCCN(C(=O)CCOc1ccccc1)c1nc2c(F)cccc2s1	9	-27	85*	16	23	50*	61*
CCNC(=O)C1(C)CCN(C(=O)c2ccc3snnc3c2)C1 (stereo not given)	-8	10	-14	·	7	-5	·
O=S(=O)(c1ccc(Br)cc1)c1cnc2ccccc2n1	0	-20	57*	8	27	33	49*
Clc1cccc(Cc2c(-c3ccco3)nc3ccc(Cl)cn23)c1	-7	-14	70*	·	18	-11	-50
CC[C@H](CO)Nc1nc(Nc2cccc(Cl)c2)c2ncn(C(C)C)c2n1	41	-20	68*	32	-5	94*	92*
CC(C)(C)S(=O)(=O)N1Cc2ccc(CO)cc2[C@H]1CCO	-12	22	-21	1	5	-5	·
COc1ccc(NC(=O)COC(=O)c2c(NC(C)=O)sc(C)c2C)cc1	-7	-45	56*	·	-9	4	24
Cc1nc(N2CCC(C(N)=O)CC2)c2c(-c3cccs3)csc2n1	15	-16	67*	-8	24	18	68*
Cc1cc(=O)oc2cc(OCC(=O)N(C)C3CCS(=O)(=O)C3)c(Cl)cc12 (stereo not given)	-4	2	-9	-1	1	15	·
COc1ccccc1NS(=O)(=O)c1ccc(-c2cnc(C3CC3)o2)cc1	32	-26	54*	29	22	3	71*
CN(C1CCCCC1)S(=O)(=O)c1cccc(C#N)c1	9	-10	-4	3	10	0	·
O=C(Nc1cccc(Cl)c1)Nc1csc([N+](=O)[O-])c1	30	-48	54*	-6	-173	-67	63*
Cc1ccc(OCC(=O)NCCCNC(=O)c2ccccn2)cc1	-10	3	-5	-8	18	17	·
CCOC(=O)/C=C/C(=O)Nc1cc(S(=O)(=O)Nc2ccc(OC)cc2)ccc1N1CCOCC1	10	-9	63*	55	-16	27	36
Cc1cc(OCC(=O)NNC(=O)CCc2ccccc2)ccc1Br	3	-9	4	9	7	2	·
CCOc1ccc(OCC)c(NC(=O)c2nnn(CC(=O)Nc3cc(C)cc(C)c3)c2N)c1	55	-33	50*	49	-1	26	37
COc1cccc(C(=O)N2C(C(C)C)COc3cc(Br)ccc3S2(=O)=O)c1 (stereo not given)	-11	27	50*	·	-34	41	55*
Cc1ccc(NC(=S)N(CCCN2CCCC2)Cc2cccn2Cc2ccc(Cl)cc2)cc1C	-9	-43	51*	23	-27	102*	28
Cc1cc2nc(C(C)(C)C)c(Cc3ccsc3)n2c(C)c1Br	·	·	·	·	19	·	·
Cc1ccc(CSc2nccc(-c3c(C)nc4ccccn34)n2)cc1	79	-11	50*	·	14	32	63*
Cc1nc(N)c(C#N)c(-c2cccnc2)c1-c1ccccc1	23	-5	63*	1	29	9	68*
COc1ccc(-n2nc(C(=O)NCC(=O)Nc3cc(OC)c(OC)c(OC)c3)c3ccccc3c2=O)cc1Cl	67	-20	79*	16	6	44	101*
O=C(CSc1nnc(NC(=O)C2CC2)s1)Nc1ccccc1C(F)(F)F	-8	-8	4	10	19	22	·
SMILES	Shn3 3UTR inh	KKLEB tox	CF NFkB block	MITF TRPM1 inh	HIF-2a block	Peg3 prom inh	CF NFkB inh conf
CC(C)(O)C#Cc1ccc([C@@H]2C[C@H]3CN(c4ccccc4)C(=O)[C@]34CCCN24)s1	95*	-1	60*	45	-7	103*	44*
Cc1cc(C)nc(NC(=O)CN2C(=O)c3ccccc3S2(=O)=O)n1	-4	-1	1	1	10	3	·
CC(OC(=O)C1=COCCO1)C(=O)NC1(C#N)CCCCC1 (stereo not given)	-14	14	-13	5	15	1	·
COC(=O)[C@H]1C[C@@]2(O)CN(S(=O)(=O)c3ccc(C)cc3)C[C@@]2(OC(=O)Nc2cccs2)C[C@H]1C(=O)OC	13	4	11	·	10	-3	·
N#CCCCSc1nnc(CSc2nc3ccccc3s2)n1-c1ccccc1	16	-1	1	8	8	23	·
CC(=O)Nc1ccc(NC(=O)COC(=O)Cn2cnc3ccccc32)cc1	5	-6	-20	-7	2	-3	·
CCn1c2ccccc2c2cc(/C=N/O)ccc21	14	-9	72*	-2	3	-20	62*
Cc1ccc2nc(C(F)(F)F)c(C#N)c(N)c2c1	-22	-12	83*	26	-31	101*	100*
COc1ccc(N=C2S/C(=C\c3ccc(OCC(=O)O)cc3)C(=O)N2CCc2c[nH]c3ccccc23)cc1	-11	8	-3	-10	16	9	·
Cc1cccc(C(=O)N2[C@@H](C(C)C)COc3cc(Br)ccc3S2(=O)=O)c1	-18	8	61*	-7	-46	57*	59*
CCc1cc2c(=O)[nH]c(N3CCCC3)nc2s1	-6	4	-32	-37	-89	-91	·
CCN(C[C@H]1N[C@@](Cc2ccccc2)(C(=O)OC)[C@H]2C(=O)N(C)C(=O)[C@@H]12)C(=O)Nc1ccccc1	-9	-15	-10	-8	-3	7	·
Cc1onc(-c2ccccc2)c1C(=O)N1CCCSC1=Nc1ccccc1	-17	2	56*!	0	10	5	-17
C=C(C)[C@@H]1CCC2(C(=O)O)CC[C@]3(C)[C@H](CC[C@@H]4[C@@]5(C)CCC(=O)C(C)(C)[C@@H]5CC[C@]43C)[C@@H]12 (stereo not given in full)	-18	-17	63*	10	8	8	64*
Cc1cc(Br)cn2c(Cc3ccsc3)c(-c3ccc(Cl)cc3)nc12	-12	-2	50*	·	-12	46	13
Cc1ccc(-n2ncc3c(=O)n(CC(=O)N4CCN(C(=O)c5ccco5)CC4)cnc32)cc1	14	-13	17	27	-4	11	·
Cc1cc(Br)cn2c(Cc3ccsc3)c(-c3cccc(Cl)c3)nc12	14	-12	12	·	-10	-13	·
